Experimental data reported in PubChem BioAssay (NCI).
Compounds without any hit were thinned out: in the full panel of roughly 79,000, 15% have a hit. Unmarked numbers belong to inactive results. The source made the active and inactive calls. Cut-off read from the data, not from the text of the source: active = growth inhibition above about 70%; inactive = the rest.

Tests used:
[1] = NCI Yeast Anticancer Drug Screen. Data for the rad50 strain (AID 155);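 note: 0% = growth of vehicle-only cultures of the same strain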; conditions: S. cerevisiae rad50 strain growth inhibition, active compounds read high
Summary of the method: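 A DNA repair-deficient yeast mutant serves as the test organism; compound-induced growth inhibition is calculated against vehicle-treated cells.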

[2] = NCI Yeast Anticancer Drug Screen. Data for the mec2-1 strain (AID 157); conditions: S. cerevisiae mec2-1 strain, active compounds read high
Summary of the method: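 Readout is yeast growth inhibition, normalised to vehicle-treated controls, in the mec2-1 strain exposed to compound.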

[3] = NCI Yeast Anticancer Drug Screen. Data for the sgs1 mgt1 strain (AID 161);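 note: 0% = growth of cultures given vehicle only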; conditions: S. cerevisiae sgs1 mgt1 strain, active compounds read high
Summary of the method: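 Percent growth inhibition was derived by comparing compound-exposed mutant yeast with vehicle-exposed cultures. The strain carries alterations in DNA damage repair.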

[4] = NCI Yeast Anticancer Drug Screen. Data for the cln2 rad14 strain (AID 165);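 note: 0% = growth equal to vehicle treated cultures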; conditions: S. cerevisiae cln2 rad14 strain, active compounds read high
Summary of the method: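 Relative to vehicle controls, growth inhibition of compound-treated cln2 rad14 yeast was recorded.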

[5] = NCI Yeast Anticancer Drug Screen. Data for the bub3 strain (AID 167); conditions: S. cerevisiae bub3 mutant strain, active compounds read high
Summary of the method: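 Inhibition values come from growth of compound-treated mutant yeast normalised to vehicle-treated controls.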

[6] = NCI Yeast Anticancer Drug Screen. Data for the mlh1 rad18 strain (AID 175); conditions: S. cerevisiae mlh1 rad18 strain growth inhibition, active compounds read high
Summary of the method: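 Test agents were incubated with a yeast strain of defined genotype (DNA damage repair defect). Inhibition of growth was derived by comparison with vehicle-exposed cultures.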

[7] = at 5.0 µM (retest, dose inferred, filed as 0.5)
[8] = at 50.0 µM (retest, dose inferred, filed as 5.0)

Row | SMILES | growth inhibition [1, 7] | growth inhibition [1, 8] | growth inhibition ([1]; at 50.0 µM) | growth inhibition [2, 7] | growth inhibition [2, 8] | growth inhibition ([2]; at 50.0 µM) | growth inhibition [3, 7] | growth inhibition [3, 8] | growth inhibition ([3]; at 50.0 µM) | growth inhibition [4, 7] | growth inhibition [4, 8] | growth inhibition ([4]; at 50.0 µM) | growth inhibition [5, 7] | growth inhibition [5, 8] | growth inhibition ([5]; at 50.0 µM) | growth inhibition [6, 7] | growth inhibition [6, 8] | growth inhibition ([6]; at 50.0 µM)
1 | CC12CCC(=O)C=C1C=CC1C2CCC2(C)C1CCC21CCC(=O)O1 (centres undefined) | 11% | 99% (active) | 74.6% (active) | 5% | 99% (active) | 80.2% (active) | 7% | 99% (active) | 84% (active) | 2% | 99% (active) | 24.1% | -1% | 99% (active) | 66.7% | 7% | 99% (active) | 72.8% (active)
2 | CCOC(=O)N1C=CC(=C2C(=C3C=CN(C(=O)OCC)C=C3)C(=C3C=CN(C(=O)OCC)C=C3)C2=C2C=CN(C(=O)OCC)C=C2)C=C1 | 55% | 95% (active) | 95.9% (active) | -4% | 57% | 75.3% (active) | -4% | 60% | 65.8% | -3% | 52% | -0.55% | -4% | 47% | 54.1% | 1% | 58% | 85.7% (active)
3 | O=C1C(Br)=C(Sc2ccc([N+](=O)[O-])cc2)C(=O)c2ccccc21 | 56% | 90% (active) | 93.5% (active) | 64% | 94% (active) | 96.7% (active) | 51% | 96% (active) | 96.6% (active) | 11% | 91% (active) | 84.2% (active) | 65% | 96% (active) | 96.6% (active) | 33% | 92% (active) | 97% (active)
4 | O=C(CC(=O)c1cccnc1)c1cccnc1 | 6% | 98% (active) | 98.8% (active) | 9% | 98% (active) | 98% (active) | 7% | 98% (active) | 98.5% (active) | 5% | 98% (active) | 76.7% (active) | 8% | 98% (active) | 97.7% (active) | 7% | 98% (active) | 99% (active)
5 | C=C1CC[C@@H]2C(C)(C)C(O)CCC2(C)C1COc1ccc2ccc(=O)oc2c1 (some centres undefined) | -10% | 94% (active) | 85.5% (active) | -4% | 97% (active) | 89.3% (active) | -1% | 92% (active) | 86.7% (active) | -5% | 94% (active) | 85.8% (active) | -40% | 94% (active) | 86.5% (active) | -38% | 93% (active) | 82.8% (active)
6 | CCOc1ccc2c(c1)[n+]([O-])c(S(=O)(=O)c1ccc(C)cc1)c(N)[n+]2[O-] | -5% | 63% | 91.2% (active) | 18% | 77% (active) | 48.3% | 30% | 88% (active) | 90.8% (active) | 13% | 55% | 90.3% (active) | 37% | 97% (active) | 93.3% (active) | 20% | 85% (active) | 94.2% (active)
7 | CN1C(=O)CCCCCCCCCCSc2ccccc21 | 7% | 97% (active) | 99% (active) | 8% | 99% (active) | 99% (active) | 4% | 97% (active) | 99.2% (active) | 7% | 99% (active) | 96.7% (active) | 16% | 98% (active) | 98.3% (active) | 6% | 98% (active) | 98.8% (active)
8 | CCOC(=O)C(C(=O)O)(C(c1ccccc1)c1ccccc1)C(c1ccccc1)c1ccccc1 | 97% (active) | 98% (active) | 98.5% (active) | 100% (active) | 100% (active) | 99.5% (active) | 98% (active) | 99% (active) | 98.4% (active) | 98% (active) | 99% (active) | 98.9% (active) | 98% (active) | 98% (active) | 98.3% (active) | 99% (active) | 99% (active) | 99% (active)
9 | CCNc1ncnc2c1ncn2Cc1ccco1 | -4% | 0% | -1.1% | -3% | 0% | 1.4% | -7% | -3% | 4.8% | 1% | -6% | 71.3% (active) | -2% | 1% | -4.05% | 1% | 1% | -2%
10 | CS/C(=N\C(=S)N(C)C)N(c1ccccc1)c1nc(=[N+](C)C)ss1 | 27% | 98% (active) | 98.5% (active) | 13% | 67% | 99.5% (active) | 38% | 98% (active) | 97.9% (active) | 1% | 99% (active) | 86.1% (active) | 27% | 97% (active) | 98.8% (active) | 22% | 98% (active) | 98.7% (active)
11 | O=C1NC(c2ccccc2)(c2ccccc2)C(=O)N1SC(Cl)(Cl)Cl | 98% (active) | 98% (active) | 90.3% (active) | 100% (active) | 99% (active) | 89.3% (active) | 99% (active) | 99% (active) | 90.8% (active) | 99% (active) | 99% (active) | 89.7% (active) | 99% (active) | 98% (active) | 88.5% (active) | 98% (active) | 99% (active) | 87.2% (active)
12 | COc1cc(C2C(C(=O)Nc3ccc(Cl)c(Cl)c3)=C(C)NC(C)=C2C(=O)Nc2ccc(Cl)c(Cl)c2)ccc1O | 19% | 19% | 91% (active) | -4% | -4% | 90.6% (active) | 2% | 2% | 88.7% (active) | 7% | 7% | 88.8% (active) | 13% | 13% | 91.2% (active) | 8% | 8% | 89.5% (active)
13 | Oc1cc(Br)cc2cc(Cl)cnc12 | 99% (active) | 89% (active) | 84.5% (active) | 97% (active) | 87% (active) | 84.5% (active) | 98% (active) | 93% (active) | 79.8% (active) | 98% (active) | 88% (active) | 80% (active) | 98% (active) | 86% (active) | 83.1% (active) | 98% (active) | 81% (active) | 75.5% (active)
14 | CCC[n+]1ccnc2ccccc21 | 2% | 2% | 15.3% | -11% | -1% | 8.3% | -4% | -10% | 27.9% | 13% | 4% | 11% | -2% | -5% | 19.6% | -4% | 14% | 22.9%
15 | CCN(CC)C(=S)N=Nc1c(O)[nH]c2ccccc12 | 80% (active) | 99% (active) | 82.5% (active) | 76% (active) | 99% (active) | 87.2% (active) |  |  |  | 85% (active) | 90% (active) | 89.8% (active) | 76% (active) | 99% (active) | 91% (active) | 82% (active) | 99% (active) | 92% (active)
16 | NCCCC(=O)NC(Cc1cnc[nH]1)C(=O)O (centres undefined) | 0% | -5% | -1.3% | -6% | -4% | 29.4% | 1% | -11% | 11.8% |  |  |  | -4% | -1% | 2.75% | -11% | -37% | -6.45%
17 | CCCCCCCCCc1cc(=O)[nH]c(=S)[nH]1 | 17% | 74% (active) | 85.1% (active) | 6% | 72% (active) | 77.7% (active) | 25% | 65% | 79.3% (active) |  |  |  | 8% | 77% (active) | 85.9% (active) | 20% | 84% (active) | 86.8% (active)
18 | CCOP(=O)(OCC)/C(C#N)=C/c1ccc(Oc2ccccc2)cc1 | -12% | 97% (active) | 90.2% (active) | -42% | 98% (active) | 93.6% (active) |  |  |  | -5% | 98% (active) | 90.6% (active) | -3% | 94% (active) | 90.5% (active) | 1% | 97% (active) | 89.8% (active)
19 | N=C(N)SCc1ccc(Br)cc1 | -13% | -17% | -2.75% | -29% | -23% | 13.8% | -20% | -15% | -15.9% | -16% | -4% | 27.6% |  |  |  | -29% | 2% | 19.9%
20 | C/C(=N/O)C1CC(CCC2([N+](=O)[O-])CCC(C)(O)C(/C(C)=N/O)C2)([N+](=O)[O-])CCC1(C)O (centres undefined) | 0% | -8% | 12.7% | 3% | -1% | 11.3% | -1% | -4% | -7.15% |  |  |  |  |  |  | 1% | 0% | 19.9%
21 | CC[C@@]1(O)C[C@H](OC2CC(N(C)C)C(OC3CC(O)C(OC4CCC(=O)C(C)O4)C(C)O3)C(C)O2)c2c(cc3c(c2O)C(=O)c2c(O)cccc2C3=O)[C@H]1C(=O)OC (some centres undefined) | 95% (active) | 97% (active) | 91.2% (active) | 98% (active) | 99% (active) | 92.8% (active) | 92% (active) | 97% (active) | 91.9% (active) | 92% (active) | 98% (active) | 89.2% (active) |  |  |  | 97% (active) | 98% (active) | 92% (active)
